Measurements as given in PubChem BioAssay AID1159580 (chemical genetic matrix, 2015).
“And” between values parts separate entries of the source, which are not always exact repeats. Equal values may be shown once. About 2,000 (36%) of roughly 5,500 compounds were called active. Inconclusive results (about 18%) are left out. This is one part of the list. A number with no mark means an inactive call. No stated cut-off is given here; in the data, active means normalized growth mostly below about 0.91 (no sharp cut-off); inconclusive means no clear call, values can overlap the other calls; inactive means mostly above about 0.92.

Assay: chemical genetic growth profiling, strain panel (AID 1159580);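 further: tested at 20 µM; growth read once vehicle control cultures reached saturation at 30 °C; 1 = growth at the plate median or of vehicle wells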
Conditions: growth OD

Compound: CCCCNc1ccc(C(=O)OCCN(C)C)cc1
- normalized growth (S. cerevisiae deletion strains, locus YJR075W, strain HOC1, stronger effect = lower value): 1.02
- normalized growth (S. cerevisiae deletion strains, locus YKL009W, strain mrt4, stronger effect = lower value): 1.02
- normalized growth (S. cerevisiae deletion strains, locus YKL068W, stronger effect = lower value): 1.01
- normalized growth (S. cerevisiae deletion strains, locus YKL085W, strain MDH1 (second series), stronger effect = lower value): 1.01
- normalized growth (S. cerevisiae deletion strains, locus YKL085W, strain MDH1, stronger effect = lower value): 1.01
- normalized growth (S. cerevisiae deletion strains, locus YKL160W, strain elf1, stronger effect = lower value): 1.03
- normalized growth (S. cerevisiae deletion strains, locus YKL190W, strain CNB1, stronger effect = lower value): 1.01
- normalized growth (S. cerevisiae deletion strains, locus YKR001C, strain vps1, stronger effect = lower value): 1.01
- normalized growth (S. cerevisiae deletion strains, locus YKR026C, strain gcn3, stronger effect = lower value): 1.01
- normalized growth (S. cerevisiae deletion strains, locus YKR091W, strain srl3, stronger effect = lower value): 1.01
- normalized growth (S. cerevisiae deletion strains, locus YLL001W, strain dnm1, stronger effect = lower value): 1
- normalized growth (S. cerevisiae deletion strains, locus YLL026W, stronger effect = lower value): 1.01
- normalized growth (S. cerevisiae deletion strains, locus YLL041C, strain sdh2, stronger effect = lower value): 0.998
- normalized growth (S. cerevisiae deletion strains, locus YLR027C, strain aat2, stronger effect = lower value): 1.01
- normalized growth (S. cerevisiae deletion strains, locus YLR039C, strain RIC1, stronger effect = lower value): 1.14
- normalized growth (S. cerevisiae deletion strains, locus YLR058C, strain SHM2, stronger effect = lower value): 1.01
- normalized growth (S. cerevisiae deletion strains, locus YLR102C, strain apc9, stronger effect = lower value): 1.02
- normalized growth (S. cerevisiae deletion strains, locus YLR113W, strain HOG1, stronger effect = lower value): 0.982
- normalized growth (S. cerevisiae deletion strains, locus YLR221C, strain rsa3, stronger effect = lower value): 0.975
- normalized growth (S. cerevisiae deletion strains, locus YLR258W, strain gsy2, stronger effect = lower value): 1.02
- normalized growth (S. cerevisiae deletion strains, locus YLR262C, strain YPT6 (second series), stronger effect = lower value): 1.05
- normalized growth (S. cerevisiae deletion strains, locus YLR262C, strain YPT6, stronger effect = lower value): 1.13
- normalized growth (S. cerevisiae deletion strains, locus YLR268W, strain sec22, stronger effect = lower value): 1.04
- normalized growth (S. cerevisiae deletion strains, locus YLR320W, strain mms22, stronger effect = lower value): 0.988
- normalized growth (S. cerevisiae deletion strains, locus YLR330W, strain CHS5, stronger effect = lower value): 1
- normalized growth (S. cerevisiae deletion strains, locus YLR342W, strain FKS1 (second series), stronger effect = lower value): 1
- normalized growth (S. cerevisiae deletion strains, locus YLR342W, strain FKS1, stronger effect = lower value): 1.02
- normalized growth (S. cerevisiae deletion strains, locus YLR357W, strain rsc2, stronger effect = lower value): 1.13
- normalized growth (S. cerevisiae deletion strains, locus YLR370C, strain arc18, stronger effect = lower value): 1.01
- normalized growth (S. cerevisiae deletion strains, locus YLR371W, strain rom2, stronger effect = lower value): 1.02
- normalized growth (S. cerevisiae deletion strains, locus YLR384C, strain iki3, stronger effect = lower value): 1.02
- normalized growth (S. cerevisiae deletion strains, locus YLR418C, strain cdc73, stronger effect = lower value): 1.01
- normalized growth (S. cerevisiae deletion strains, locus YML016C, strain PPZ1, stronger effect = lower value): 1
- normalized growth (S. cerevisiae deletion strains, locus YML032C, strain rad52, stronger effect = lower value): 1.02
- normalized growth (S. cerevisiae deletion strains, locus YML120C, strain ndi1, stronger effect = lower value): 0.995
- normalized growth (S. cerevisiae deletion strains, locus YML124C, strain tub3, stronger effect = lower value): 1.02
- normalized growth (S. cerevisiae deletion strains, locus YMR058W, strain fet3, stronger effect = lower value): 1.02
- normalized growth (S. cerevisiae deletion strains, locus YMR078C, strain ctf18, stronger effect = lower value): 1.02
- normalized growth (S. cerevisiae deletion strains, locus YMR125W, strain sto1, stronger effect = lower value): 1.05
- normalized growth (S. cerevisiae deletion strains, locus YMR129W, stronger effect = lower value): 1.01
- normalized growth (S. cerevisiae deletion strains, locus YMR205C, strain PFK2, stronger effect = lower value): 1.02
- normalized growth (S. cerevisiae deletion strains, locus YMR223W, strain ubp8, stronger effect = lower value): 1.01
- normalized growth (S. cerevisiae deletion strains, locus YMR231W, strain pep5, stronger effect = lower value): 1.02
- normalized growth (S. cerevisiae deletion strains, locus YMR307W, strain GAS1, stronger effect = lower value): 0.943 and 1.02
- normalized growth (S. cerevisiae deletion strains, locus YNL067W, strain RPL9B, stronger effect = lower value): 1.01
- normalized growth (S. cerevisiae deletion strains, locus YNL071W, strain lat1, stronger effect = lower value): 1.02
- normalized growth (S. cerevisiae deletion strains, locus YNL128W, strain TEP1, stronger effect = lower value): 1.02
- normalized growth (S. cerevisiae deletion strains, locus YNL153C, strain GIM3, stronger effect = lower value): 1
- normalized growth (S. cerevisiae deletion strains, locus YNL175C, strain NOP13, stronger effect = lower value): 1.01
- normalized growth (S. cerevisiae deletion strains, locus YNL183C, strain NPR1, stronger effect = lower value): 0.93
- normalized growth (S. cerevisiae deletion strains, locus YNL197C, strain WHI3, stronger effect = lower value): 0.982
- normalized growth (S. cerevisiae deletion strains, locus YNL209W, strain ssb2, stronger effect = lower value): 1.02
- normalized growth (S. cerevisiae deletion strains, locus YNL224C, strain SQS1, stronger effect = lower value): 0.99
- normalized growth (S. cerevisiae deletion strains, locus YNL233W, strain BNI4, stronger effect = lower value): 1
- normalized growth (S. cerevisiae deletion strains, locus YNL248C, strain rpa49, stronger effect = lower value): 1.13 [resistant] (active)
- normalized growth (S. cerevisiae deletion strains, locus YNL250W, strain rad50, stronger effect = lower value): 0.998
- normalized growth (S. cerevisiae deletion strains, locus YNL271C, strain bni1, stronger effect = lower value): 1.01
- normalized growth (S. cerevisiae deletion strains, locus YNL298W, strain CLA4, stronger effect = lower value): 1.02
- normalized growth (S. cerevisiae deletion strains, locus YNL307C, strain MCK1, stronger effect = lower value): 1.02
- normalized growth (S. cerevisiae deletion strains, locus YNL322C, strain KRE1 (second series), stronger effect = lower value): 1.01
- normalized growth (S. cerevisiae deletion strains, locus YNL322C, strain KRE1, stronger effect = lower value): 1.01 and 1.02
- normalized growth (S. cerevisiae deletion strains, locus YNR049C, strain mso1, stronger effect = lower value): 1.02
- normalized growth (S. cerevisiae deletion strains, locus YNR052C, strain pop2, stronger effect = lower value): 1.01
- normalized growth (S. cerevisiae deletion strains, locus YOL006C, strain TOP1, stronger effect = lower value): 0.943
- normalized growth (S. cerevisiae deletion strains, locus YOL012C, strain htz1): 0.973
- normalized growth (S. cerevisiae deletion strains, locus YOL147C, strain pex11, stronger effect = lower value): 1.02
- normalized growth (S. cerevisiae deletion strains, locus YOR001W, strain rrp6, stronger effect = lower value): 0.954
- normalized growth (S. cerevisiae deletion strains, locus YOR061W, strain CKA2, stronger effect = lower value): 1
- normalized growth (S. cerevisiae deletion strains, locus YOR069W, strain VPS5, stronger effect = lower value): 1.01
- normalized growth (S. cerevisiae deletion strains, locus YOR070C, strain gyp1, stronger effect = lower value): 1
- normalized growth (S. cerevisiae deletion strains, locus YOR080W, strain dia2, stronger effect = lower value): 1
- normalized growth (S. cerevisiae deletion strains, locus YOR083W, strain WHI5 (second series), stronger effect = lower value): 0.999
- normalized growth (S. cerevisiae deletion strains, locus YOR083W, strain WHI5, stronger effect = lower value): 1.02
- normalized growth (S. cerevisiae deletion strains, locus YOR106W, strain vam3, stronger effect = lower value): 1.04
- normalized growth (S. cerevisiae deletion strains, locus YOR136W, strain idh2, stronger effect = lower value): 1.02
- normalized growth (S. cerevisiae deletion strains, locus YOR144C, strain elg1, stronger effect = lower value): 1.01
- normalized growth (S. cerevisiae deletion strains, locus YOR184W, strain ser1, stronger effect = lower value): 1.04
- normalized growth (S. cerevisiae deletion strains, locus YOR231W, strain MKK1, stronger effect = lower value): 0.995
- normalized growth (S. cerevisiae deletion strains, locus YOR265W, strain rbl2, stronger effect = lower value): 1.02
- normalized growth (S. cerevisiae deletion strains, locus YOR270C, strain vph1, stronger effect = lower value): 0.988
- normalized growth (S. cerevisiae deletion strains, locus YOR290C, strain snf2, stronger effect = lower value): 1.06
- normalized growth (S. cerevisiae deletion strains, locus YOR316C, strain cot1, stronger effect = lower value): 1.02
- normalized growth (S. cerevisiae deletion strains, locus YPL051W, strain arl3, stronger effect = lower value): 1.03
- normalized growth (S. cerevisiae deletion strains, locus YPL055C, strain LGE1, stronger effect = lower value): 1.02
- normalized growth (S. cerevisiae deletion strains, locus YPL078C, strain atp4, stronger effect = lower value): 1.04
- normalized growth (S. cerevisiae deletion strains, locus YPL106C, strain sse1, stronger effect = lower value): 1.05
- normalized growth (S. cerevisiae deletion strains, locus YPL240C, strain hsp82, stronger effect = lower value): 0.998
- normalized growth (S. cerevisiae deletion strains, locus YPL241C, strain CIN2, stronger effect = lower value): 1
- normalized growth (S. cerevisiae deletion strains, locus YPL256C, strain CLN2, stronger effect = lower value): 0.964
- normalized growth (S. cerevisiae deletion strains, locus YPR119W, strain clb2, stronger effect = lower value): 1.01
- normalized growth (S. cerevisiae deletion strains, locus YPR141C, strain kar3, stronger effect = lower value): 1.02
- normalized growth (S. cerevisiae deletion strains, locus YPR163C, strain tif3, stronger effect = lower value): 1.02
- normalized growth (S. cerevisiae deletion strains, locus YPR167C, strain met16, stronger effect = lower value): 1.02
- normalized growth (S. cerevisiae deletion strains, strain wtn01, stronger effect = lower value): 1.04
- normalized growth (S. cerevisiae strains, strain wild type, stronger effect = lower value): 1
